Only some compounds are listed: those with a hit (about 21% of all), similar ones and a draw of the others.
Pf growth 48h: P. falciparum growth inhibition at 48 hours (one generation); 310,000 tested, 5.9% active; P. falciparum luciferase growth in erythrocytes, 48 h; AID 504832; Potency, µM (series often up to 28.7 µM), for inactives: at the top dose activity change, negative = inhibition, actives largely listed as inhibitors; further: potency means the concentration at half of the fitted maximal effect; on the % scale 0 is the no-effect control and ±100 the full control effect
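Parasite viability was followed by luminescence of a genomically integrated firefly luciferase. Cultures held 0.1% parasitemia at 2% hematocrit (final), incubated under 5% CO2 at 37 C.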
NS1 function inh: influenza NS1 inhibition; 270,000 tested, 0.4% active; Potency, µM (titrated, usually from 46.1 µM), for the others: at the highest dose activity, positive = more growth; calls by dose curve; further: potency means the concentration at half of the fitted maximal effect; actives are rising curves; nearly all actives have a fitted effect of over 50% in size
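OD600 was taken as the measure of yeast growth restored by compound in an NS1-expressing S. cerevisiae strain. Cells had been washed out of glucose medium and diluted 1:100 into galactose -URA medium, pH 6.0.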
Shiga toxin inh: Shiga toxin inhibition; AID 2315; 290,000 tested, 9.2% active; Vero cells, Shiga toxin protein synthesis inhibition reporter; inhibition, % at 38.7 µM; in the data active means inhibition mostly above about 28%, no sharp cut-off; inactive means mostly below about 43%; further: 0% is about no effect
CHX counter: counter-screen hit for Shiga toxin inhibitors, cycloheximide. cell reporter, cycloheximide protein synthesis inhibition counterscreen. max response, %. 300,000 tested, 12% active; in the data active means max response mostly above about 13%, no sharp cut-off; inactive means mostly below about 14%; further: read at 38.3 µM for the half of the compounds with a filed dose; 0% is about no effect
Pf growth 96h: inhibits malaria parasite growth, 96 h | AID 504834 | Potency, µM (series often up to 28.7 µM), for inactives: at the highest dose activity change, negative = inhibition, actives largely listed as inhibitors | P. falciparum luciferase reporter growth, 96 h | 320,000 tested, 6.9% active; further: potency means the concentration at half of the fitted maximal effect; on the % scale 0 is the no-effect control and ±100 the full control effect
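Infected RBCs, 2% Hct / 0.05% parasitemia final; luciferase-reporter P. falciparum; cpd 96 h, 37 C, 5% CO2; luciferase detection reagent; luminescence.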
* hit, by the source's call; i = inactive; ? = inconclusive; · = not tested or not shown; + = active, no number; [ ] = dose if it differs, or a comment. Unless noted, the call rests on the fitted dose curve; in most records, active means well fitted inhibition curve with a large enough effect; inconclusive means small, poorly fitted or top-dose-only effect, or another doubt; inactive means no such curve, though single readings can be large or run the other way.

SMILES	Pf growth 48h	NS1 function inh	Shiga toxin inh	CHX counter	Pf growth 96h
O=C(OCC(=O)N1CCc2ccccc2C1)c1cccs1	1.47µM*	-5.8%	76.8*	46.9*	-6.9%
Cc1cc(NC(=O)C2(c3ccccc3)CCCC2)no1	-1.1%	-7.1%	-2.9	-2.1	·
Clc1ccc(Cl)c(Nc2ccnc(SCc3ccccc3)n2)c1	·	-12.4%	·	·	·
COc1cccc(/C=C/C(=O)OCC(=O)NCC2CCCCC2)c1OC	-1.6%	·	·	·	18.9%
CCn1ccc(C(=O)Nc2cccc(Cl)c2)n1	493.9%	-7.2%	105.7*	35.5*	?
CC(=O)c1ccc(-c2ccc(C(=O)N(C)c3c(N)n(Cc4ccccc4)c(=O)[nH]c3=O)o2)cc1	-0.7%	·	·	·	-9.5%
CN(C)CCCCOc1ccc(Br)cc1Cl	?	2.0%	28.5	14.2*	1.8%
O=C(O)C(F)(F)C(F)(F)C(F)(F)C(F)(F)C(=O)O	·	8.3%	·	·	·
CCCCCOc1ccc(C(O)C(CN2CCOCC2)c2ccccc2)cc1 (configuration not stated)	2.62µM*	-26.8%	-3.0	-0.7	-3.8%
COc1cccc(NC(=O)CN2CCN(CC(=O)Nc3ccc(F)cc3)CC2)c1	-7.6%	-1.9%	-7.1	-4.4	-8.7%
COc1ccc2nc(-c3ccccc3)cc(C(=O)OCC(=O)N3CC(C)OC(C)C3)c2c1 (configuration not stated)	11.7µM*	·	·	·	?
Cc1ccccc1Cn1c(=N)n(CC(O)c2ccco2)c2ccccc21 (configuration not stated)	9.28µM*	-3.9%	-16.8	0.4	?
COc1ccccc1Nc1ccc(S(=O)(=O)N2CCCCC2)cc1[N+](=O)[O-]	?	1.4%	-9.9	-2.5	?
CCC(OC(=O)C(NC(=O)c1ccccc1)c1ccccc1)C(=O)Nc1cc(C)on1 (configuration not stated)	14.8%	-17.3%	26.5	-2.0	6.7%
COc1ccc(C(CNC(=O)c2oc3c(Cl)cccc3c2C)N2CCCC2)cc1 (configuration not stated)	?	·	·	·	10.4µM*
O=[N+]([O-])c1cccnc1NCCNc1ncc(C(F)(F)F)cc1Cl	187.8%	6.9%	77.3*	39.2*	95.8%
O=C(CS)Nc1ccc2ccccc2c1	2.3%	1.3%	48.9	15.3	4.7%
Cc1ccc(C)c(S(=O)(=O)N2CCN(CC(=O)NC(=O)NCc3ccccc3)CC2)c1	?	-49.4%	12.1	-4.4	?
O=C(NC1CCCC1)C(c1cc2c(cc1[N+](=O)[O-])OCO2)N1CCCC1 (configuration not stated)	63.7%	-0.6%	65.5*	18.4*	55.2%
CCN1CCCC1CNC(=O)c1cc(OC)c(OC)c(OC)c1 (configuration not stated)	·	-0.3%	-15.6	3.8	-26.8%
COc1ccc(OC)c2[nH]c(=O)c(CCNC(=O)c3ccc(Br)o3)cc12	11.7µM*	-20.9%	-12.1	-2.5	·
Cc1nnc(NC(=O)c2ccc3ccccc3n2)s1	220.1%	·	110.2*	37.9*	108.4%
CCCCCCCCCCCCOCCCN	-11.1%	·	·	·	?
O=[N+]([O-])c1cccc(/C=N\Nc2ccc3ccccc3n2)c1O	·	-32.2%	·	·	·
Fc1ccc(NC(=S)Nc2ccc(Br)cc2)cc1	19.8%	-49.9%	5.3	33.4*	?
SMILES	Pf growth 48h	NS1 function inh	Shiga toxin inh	CHX counter	Pf growth 96h
COc1ccc(-c2cc(C(=O)Nc3ccccc3SC)no2)cc1	24.8%	-6.4%	32.6	6.3	0.0%
CC1CC(C)CN(CC(=O)c2cccs2)C1 (configuration not stated)	3.3%	0.9%	-1.3	-1.8	0.0%
CCN1CCN(c2ccc(S(=O)(=O)N3CCOCC3)cc2NC(=O)C(C)Oc2cccc(Cl)c2)CC1 (configuration not stated)	10.4µM*	·	·	·	?
Cc1cccc(C)c1NC(=O)CN(C)C(=O)c1cccc(S(=O)(=O)N2CCN(c3ccc(F)cc3)CC2)c1	16.5µM*	·	·	·	?
O=C1C=C(N2CCCCC2)C2(CCCCC2)O1	-5.8%	4.7%	-3.7	6.2	19.4%
O=C(N/N=C/c1ccco1)c1[nH]ncc1Br	5.4%	-4.5%	120.5*	43.2*	-3.0%
O=S(=O)(c1ccc(Oc2ccc(Cl)cc2)nc1)N1CCOCC1	2.3%	·	·	·	35.6%
C/C(N)=C(/C#N)C(=O)CSc1ccc2c(c1)OCCO2	102.3%	-0.4%	97.9*	47.8*	389.1%
c1cc(Nc2ncnc3sc4c(c23)CCC4)ccn1	1.65µM*	4.6%	-3.1	-2.0	13.5%
Cc1ccc(NC(=O)C2CCCN(S(=O)(=O)c3cccc4cccnc34)C2)cc1 (configuration not stated)	?	1.3%	0.7	5.1	?
CCCNS(=O)(=O)c1ccc(OCC(=O)Nc2ccccc2F)cc1	1.9%	-4.7%	11.3	12.5	-4.0%
CC1CCN(CC(=O)c2cccs2)CC1	38.8%	-0.2%	36.7*	13.3*	69.4%
COc1ccc(-n2c(N)c(C#N)c3ccc([N+](=O)[O-])cc3c2=O)cc1	62.5%	9.6%	+	20.6	59.5%
CC(Cl)C(=O)Nc1ccccc1C#N (configuration not stated)	1.1%	21.5%	-3.7	-3.2	15.8%
Cc1cccnc1NC(=O)C1CCN(S(=O)(=O)c2cccs2)CC1	·	-7.2%	15.1	5.0	-16.1%
COCc1cc(=O)n2[nH]c(-c3ccsc3-n3c(C)ccc3C)cc2n1	·	23.6%	-7.1	-2.1	-5.9%
CC(C)C1/C(=N/O)CC(c2ccccc2)NC1c1ccccc1 (configuration not stated)	13.1µM*	1.6%	21.9	-2.0	9.28µM*
O=C(CC(Nc1ccc(Cl)cc1Cl)C(=O)O)c1ccccc1 (configuration not stated)	242.1%	-2.4%	155.3*	65.1*	307.8%
C(=N\n1cnnc1)/c1ccc2ncccc2c1	-18.4%	2.3%	25.5	1.7	12.9%
COc1cccc(C2C(C#N)=C(N)SC(c3ccccc3)C2[N+](=O)[O-])c1 (configuration not stated)	10.4µM*	?	15.9	-1.7	19.2%
CCN1C(=O)C(=O)N(CC(=O)Nc2ccccc2Oc2ccccc2)C1=O	?	2.7%	-21.8	9.0	4.4%
CCn1c(COc2ccccc2)nc2ccccc21	-19.1%	-9.1%	36.2*	23.6*	484.3%
COC(=O)CN(c1ccccc1)S(=O)(=O)c1ccccc1	·	2.9%	19.2	1.0	21.5%
O=C(NCc1ccco1)Nc1ccc(Br)cc1	46.5%	-35.0%	66.3*	21.1	10.6%
C=CCn1c(CCNC(=O)c2cccs2)nnc1SCC(=O)Nc1cccc(C(C)=O)c1	0.1%	-11.4%	13.1	-0.4	9.28µM*
CC(=O)Nc1ccc(Nc2nc(Cl)nc(Nc3ccc(NC(C)=O)cc3)n2)cc1	-4.9%	0.7%	13.4	9.3	4.0%
CCOc1cccc(OCCCCn2ccnc2)c1	11.7µM*	-2.3%	3.1	-1.0	-9.1%
N#Cc1ccsc1NC(=O)C1CC(=O)N(Cc2ccccc2)C1 (configuration not stated)	-3.4%	·	·	·	28.6%
Cn1cc(CN2CCC(CO)CC2)c(-c2ccc(Oc3ccccc3)cc2)n1	-7.1%	2.7%	-2.5	-1.4	23.9%
COc1ccc(C2CC(c3ccccc3)=NN2c2ccc(Cl)c(C(=O)O)c2)cc1 (configuration not stated)	-0.7%	9.6%	45.4*	26.2*	?

Screening results from PubChem BioAssay.
